Assay outcomes (PubChem BioAssay)
D3 ag: agonists of human D3 dopamine receptor; D3R DiscoveRx beta-arrestin cells, luminescence, 90 min; max activation, %; hit rate 0.58% among 410,000; P35462; in the data active = max activation above about 30%; note: 0% is about no effect
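Agonist-mode cell screen: cells plated at 1500/well and incubated overnight at 37 °C, then exposed to library compounds for 90 min at 37 °C. Detection reagent was added for 30–60 min at room temperature, and luminescence was read.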
HEK293 tox: cytotoxicity in counter-screen for GLP-1R inverse agonists | HEK293 cAMP-luciferase reporter cells, luminescence, 24 h | Potency, µM (titrated, usually from 38.3 µM), for the others: at the top dose activity change, negative = inhibition, hits mostly inhibitors | hit rate 0.13% among 410,000;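 note: loss of luciferase light is scored as toxicity; potency is the fitted concentration of half-maximal effect; % is set by controls: 0 for no effect and ±100 for the full control effect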
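Seeding density was 200 cells/uL; after overnight-length (12 h) culture, 23 nL compounds went on for 24 h at 37 °C. Readout used a luciferase detection reagent, luminescence taken after 12 min at room temperature.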
D3 antag: blocks the human D3 dopamine receptor | hit rate 2.5% among 360,000 | D3R cells, DiscoveRx beta-arrestin luminescence, antagonist mode; hits give low values | P35462 | max response, negative = inhibition, %; in the data active = max response below about -50%; inconclusive = no clear call, values can overlap the other calls; note: % is set by controls: 0 for no effect and ±100 for the full control effect
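Cells plated overnight at 1500 cells/well, then exposed to library compounds with dopamine controls for 90 minutes at 37 degrees C. DiscoveRx reagent added for 30–60 minutes at room temperature; luminescence read, quantitative HTS format.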
GLP1R inv ag: inverse agonists of human GLP-1 receptor; HEK293 GLP-1R CRE-luciferase, luminescence, 24 h; GLP-1R form is constitutively active; Potency, µM (titrated, usually from 38.3 µM), for inactives: top-dose activity change, negative = inhibition, most hits filed as inhibitors; hit rate 1.6% among 410,000; AID 624417; note: potency is the fitted concentration of half-maximal effect; % is set by controls: 0 for no effect and ±100 for the full control effect; nearly all actives have a fitted effect of over 55% in size
Target sequence (P43220 whole entry, looked up): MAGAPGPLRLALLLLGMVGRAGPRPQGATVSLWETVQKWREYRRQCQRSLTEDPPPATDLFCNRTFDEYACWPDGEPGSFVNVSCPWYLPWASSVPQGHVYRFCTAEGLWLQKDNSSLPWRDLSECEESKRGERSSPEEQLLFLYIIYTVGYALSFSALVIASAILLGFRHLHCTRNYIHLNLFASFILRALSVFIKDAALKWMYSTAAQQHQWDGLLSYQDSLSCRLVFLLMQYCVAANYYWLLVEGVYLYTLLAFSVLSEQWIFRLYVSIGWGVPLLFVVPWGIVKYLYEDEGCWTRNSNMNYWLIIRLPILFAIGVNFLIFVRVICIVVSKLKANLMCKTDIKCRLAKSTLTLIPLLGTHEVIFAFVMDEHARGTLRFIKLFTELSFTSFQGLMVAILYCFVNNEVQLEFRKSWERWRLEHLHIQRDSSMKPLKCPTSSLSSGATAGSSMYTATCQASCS
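Readout was luciferase luminescence, measured 12 min after detection reagent at room temperature. Beforehand, GLP-1R reporter HEK293 cells had sat 12 h, then received compounds for 24 hr at 37 deg C.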
GLP-1R agonist: agonists of human GLP-1 receptor | AID 624172 | Potency, µM (titrated, usually from 45.6 µM), inactives show at the highest dose activation, hits mostly activators | P43220 | hit rate 0.007% among 380,000 | HEK293 GLP-1R CRE-luciferase, luminescence, 4-6 h; cells express a hypersensitive GLP-1R form; note: potency is the fitted concentration of half-maximal effect; % of control where 0% means no effect
ClpP mod: qHTS Assay for Activators of ClpP. ATP-dependent Clp protease proteolytic subunit (Bacillus subtilis (strain 168)), P80244. purified B. subtilis ClpP, FRET peptide cleavage, 20 min. Potency, µM (top dose mostly 57.5 µM), without a hit: at the highest dose activity change, negative = active. hit rate 1.9% among 340,000; active = well fitted falling curve with a large enough effect; inconclusive = small, poorly fitted or top-dose-only effect; inactive = no such curve, though single readings can be large or run the other way; note: potency is the fitted concentration of half-maximal effect; the source files actives as falling curves though it sought activators and does not explain the sign; nearly all actives have a fitted effect of over 65% in size
Target sequence (P80244 whole entry, looked up): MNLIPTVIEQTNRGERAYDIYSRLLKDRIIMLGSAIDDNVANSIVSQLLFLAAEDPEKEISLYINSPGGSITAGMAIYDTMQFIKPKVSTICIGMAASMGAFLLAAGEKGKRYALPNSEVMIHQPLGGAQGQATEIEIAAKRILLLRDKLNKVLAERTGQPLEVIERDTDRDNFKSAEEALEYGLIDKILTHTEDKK
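ClpP 10 microg/mL final, pH 8 Tris/KCl buffer with BSA, glycerol, Tween-20; compound pinned in; FRET-FV substrate; RT 20 min; Ex320/Em430; ΔFRET vs ADEP 5.8 microM, DMSO, no enzyme.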
Active calls of the source: *; [ ] = dose if it differs, or a comment. Rows were chosen to be rich in hits. Some 5.7% of all compounds tested hit in one or more screens of this group. Unless noted, calls come from the whole dose curve; as a rule, active = well fitted curve in the direction sought with a large enough effect; inconclusive = small, poorly fitted or top-dose-only effect, or another doubt; inactive = no such curve, though single readings can be large; an effect the other way counts as inactive or inconclusive.

`S=C1NCCc2ccc(Cl)cc2C1c1ccccc1` (stereo not given) gave D3 ag -3, HEK293 tox inconclusive, D3 antag -62*, GLP1R inv ag 11µM*, GLP-1R agonist -6% and ClpP mod 0%.
Oc1ccccc1C1=Nc2ccccc2N=C(c2cccs2)C1 was read as D3 ag -4, HEK293 tox -5%, D3 antag -26, GLP1R inv ag inconclusive, GLP-1R agonist -5% and ClpP mod 0%.
For O=C(OCc1nnc(-c2ccccc2)o1)c1cc(S(=O)(=O)N2CCOCC2)c(Cl)cc1Cl the results were D3 ag 1, HEK293 tox 7%, D3 antag -55*, GLP1R inv ag 4%, GLP-1R agonist 13% and ClpP mod -2%.
For Cc1ccc(C(=O)[C@H](C)CN2CCCCC2)cc1 the results were GLP-1R agonist -6%.
For CCCCNc1c(-c2ccc(SC(C)CC)cc2)nc2ccc(Cl)cn12 (stereo not given) the results were D3 ag -14, HEK293 tox 5%, D3 antag -24, GLP1R inv ag inconclusive, GLP-1R agonist inconclusive and ClpP mod inconclusive.
`O=C(NCc1ccc2c(c1)OCO2)c1ccc(CSCc2ccccc2Cl)o1` gave D3 ag -16, HEK293 tox 2%, D3 antag -3, GLP1R inv ag 10µM*, GLP-1R agonist 3% and ClpP mod -1%.
For CC(C)(C)NC(=O)CN(C(=O)c1ccc(CN2CCOCC2)o1)c1ccc2c(c1)OCCO2 the results were D3 ag -6, HEK293 tox 7%, D3 antag -26, GLP1R inv ag 6%, GLP-1R agonist 1% and ClpP mod 13µM*.
`CSc1ncc(C(=O)NCc2cccc(Br)c2)c(-c2ccccc2)n1` gave D3 ag 4, HEK293 tox 5%, GLP1R inv ag -19% and ClpP mod -5%.
C[C@@H](CN1CCC(Cc2ccccc2)CC1)[C@@H](O)c1ccc(O)cc1 was read as D3 ag 0, HEK293 tox 1%, D3 antag -12, GLP1R inv ag inconclusive, GLP-1R agonist -3% and ClpP mod 1%.
`C/C(=N\OC(=O)c1c(-c2c(F)cccc2Cl)noc1C)c1nccs1` gave D3 ag 12, HEK293 tox -1%, D3 antag 14, GLP1R inv ag inconclusive and GLP-1R agonist 11%.
`O=[N+]([O-])c1cc(C(F)(F)F)ccc1NC1CCN(Cc2ccccc2)CC1` gave D3 ag -30, HEK293 tox inconclusive, D3 antag -74*, GLP1R inv ag inconclusive, GLP-1R agonist 3% and ClpP mod -4%.
Screening O=C(Nc1ccn(CCCNCCN2CCOCC2)c(=O)n1)OCc1ccccc1 returned D3 ag -34, HEK293 tox -6%, D3 antag -16, GLP1R inv ag -12%, GLP-1R agonist -1% and ClpP mod -3%.
CC1(C)CC(=O)C=C(NC2=CC3OC(c4ccccc4)OCC3OC2=O)C1 (stereo not given) was read as D3 ag -4, HEK293 tox inconclusive, D3 antag -54*, GLP1R inv ag inconclusive, GLP-1R agonist -55% and ClpP mod -1%.
Screening CCCCn1c(-c2ccco2)n[nH]c1=S returned D3 ag -1, HEK293 tox -16%, D3 antag 0, GLP1R inv ag inconclusive, GLP-1R agonist 2% and ClpP mod 22µM*.
Cc1ccc(S(=O)(=O)c2c(N)n(CC3CCOC3)c3nc4ccccc4nc23)cc1 (stereo not given) was read as D3 ag 24, HEK293 tox 3%, D3 antag 8, GLP1R inv ag inconclusive, GLP-1R agonist 6% and ClpP mod 13µM*.
`COC(=O)c1cc2ccsc2n1CC(=O)NCC1CCCO1` (stereo not given) gave D3 ag -1, HEK293 tox 11%, D3 antag -3, GLP1R inv ag 14%, GLP-1R agonist 1% and ClpP mod -6%.
For CC1CC2(CCCCC2)Nc2ccc3ccccc3c21 (stereo not given) the results were D3 ag -7, HEK293 tox -5%, D3 antag 0, GLP1R inv ag -32%, GLP-1R agonist 6% and ClpP mod 18µM*.
Screening O=c1[nH]c2cc(Cl)ccc2c(O)c1-c1cccc(Oc2ccccc2)c1 returned D3 ag 7, HEK293 tox -2%, D3 antag 2, GLP1R inv ag 5%, GLP-1R agonist 6% and ClpP mod -17%.
`CCC(=O)Nc1ccc(S(=O)(=O)NCc2cccn2Cc2cccc(C)c2)cc1` gave D3 ag -3, HEK293 tox -7%, GLP1R inv ag inconclusive and ClpP mod -1%.
CCCNC(=O)C1(C)CCN(Cc2cccc(OC(=O)c3ccccc3)c2)C1 (stereo not given) was read as D3 ag -16, HEK293 tox 2%, D3 antag -79*, GLP1R inv ag 0%, GLP-1R agonist 6% and ClpP mod -2%.
`Nc1[nH]c(C(=O)c2ccccc2)c(-c2ccc(Cl)cc2)c1C(=O)NCc1ccccc1` gave D3 ag 57*, HEK293 tox -7%, D3 antag 0, GLP1R inv ag 5%, GLP-1R agonist -2% and ClpP mod -3%.
Screening C#CCOCCOCCOCCNc1nc(N2CCN(C(=O)CCCCCCCCCCNC(=O)Cn3cc(CCCCCN)nn3)CC2)nc(N2CCN(C(=O)CCCCCCCCCCNC(=O)[C@H]([C@@H](C)CC)n3cc(CCCCN=C(N)N)nn3)CC2)n1 returned D3 ag -34, HEK293 tox inconclusive, D3 antag -63*, GLP1R inv ag inconclusive, GLP-1R agonist -3% and ClpP mod 2%.
O=C(Nc1ccccc1)c1nnn(Cc2ccccc2)c1NC(=O)C(F)(F)F was read as D3 ag -2, HEK293 tox 0%, D3 antag -23, GLP1R inv ag 16%, GLP-1R agonist 2% and ClpP mod -3%.
For Cc1ccc(NS(=O)(=O)c2cccc(C(=O)NCC(c3ccc(F)cc3)N3CCOCC3)c2)cc1 (stereo not given) the results were D3 ag -18, HEK293 tox -11%, D3 antag -8, GLP1R inv ag 10µM* and GLP-1R agonist 5%.
`O=C(NCCCN1CCCC1=O)c1ccc(OC(F)(F)F)cc1` gave D3 ag 1, HEK293 tox 4%, D3 antag 10, GLP1R inv ag 5% and GLP-1R agonist 0%.
CCn1c(O)c(N=NC(=O)CNC(=O)c2ccccc2F)c2ccccc21 was read as D3 ag -7, HEK293 tox -8%, D3 antag -74*, GLP1R inv ag 14%, GLP-1R agonist 13% and ClpP mod 1%.
Screening CCOC(=O)C1=C(C)N=c2s/c(=C/c3ccco3)c(=O)n2C1c1cccc(OC)c1 (stereo not given) returned D3 ag -4, HEK293 tox 1%, D3 antag -9, GLP1R inv ag 11µM*, GLP-1R agonist -11% and ClpP mod 1%.
